Where “and” joins values, the source holds several entries; their conditions need not be identical. Equal values may be shown once. Records with an inconclusive call do not appear. Calls of active or inactive are those of the source. Unless noted, calls come from the whole dose curve; as a rule, active = well fitted curve in the direction sought with a large enough effect; inconclusive = small, poorly fitted or top-dose-only effect, or another doubt; inactive = no such curve, though single readings can be large; an effect the other way counts as inactive or inconclusive.

Test [1] addresses Arylsulfatase A (Homo sapiens) (UniProt P15289). Kind of test: qHTS screen for enhancers of Arylsulfatase A (ASA1): LOPAC Validation Assay (AID 720538). As to conditions: outcome: dose series up to 57.5 µM. The method, boiled down: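 Cell-based enhancement test: residual ASA activity in SV40-transformed I179S patient fibroblasts is measured by pNCS turnover (0.5mM final, 14h, room temperature) following 48h compound incubation; higher fluorescence indicates activation.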
A general note: In qHTS, concentration-response curves come from the screen itself.

Test [2] is described as follows: qHTS for compounds that reverse cellular toxicity of Amyloid beta (A-beta) peptide in yeast: LOPAC Validation Assay (AID 720559).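 Note: plate controls were DMSO for no effect and equimolar ferric chloride plus clioquinol rescue for full effect.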 In a few lines: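 Here, A-beta-toxic yeast grow with test compounds at 30 C for 48 hr before optical density at 600 nm is recorded; data are normalized against DMSO and the FeCl3-clioquinol control.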
Test [3] in a line: qHTS for Activators of Parkin Expression: LOPAC Validation Assay (NLuc Reporter) (AID 720572;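 note: 0% = DMSO and 100% = positive control compound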). The method, boiled down:
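Neuronal cells with a Parkin promoter-driven FLuc/NLuc coincidence reporter were treated 24 h at 37 C in 7-point dose response (LOPAC). NLuc luminescence read after FLuc; signals normalized to DMSO and positive control (100%).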

Test [4] is described as follows: qHTS for Activators of Parkin Expression: LOPAC Validation Assay (FLuc Reporter) (AID 720573;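 note: 0% = DMSO and 100% = positive control compounds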). The method, boiled down:
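Readout is FLuc luminescence from neuronal reporter cells (Parkin promoter, FLuc plus NLuc) after 24 h compound exposure in dose response. Values normalized to neutral DMSO and positive-control compounds.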

Test [5] addresses T1, Hexokinase-4 (Homo sapiens) + Glucokinase regulatory protein (Homo sapiens) (UniProt P35557+Q14397). As to the kind of experiment: qHTS assay for inhibitors of recombinant human GCK-GKRP interaction: Diaphorase-coupled assay (AID 743205). The method, boiled down: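 Signal derives from resorufin generated by diaphorase, linked to GCK turnover of glucose (5 mM) and ATP (0.4 mM). Enzyme complex was added after a 20-minute compound preincubation and monitored for 30 minutes.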

The target in test [6] is T1, Hexokinase-4 (Homo sapiens) + Glucokinase regulatory protein (Homo sapiens). As to the kind of experiment: qHTS assay for inhibitors of recombinant human GCK-GKRP interaction: ADP-Glo assay (AID 743206).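 Note: plate controls were DMSO plus enzyme for no effect and no enzyme for full effect.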 The method, boiled down:
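GST-GCK and FLAG-GKRP (15 nM each in the dispensed mix, with 2 uM S6P) react with 0.4 mM ATP and 5 mM glucose (final) in Hepes pH 7.6 for 60 min at room temperature. ADP is measured by ADP-Glo luminescence.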

Test [7] has the same target. As to the kind of experiment: qHTS assay for inhibitors of recombinant human GCK-GKRP interaction: HTRF assay (AID 743207).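 Note: 0% = DMSO with GCK present and -100% = DMSO wells lacking GCK.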 The method, boiled down: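 Titration screening format: recombinant GST-GCK and FLAG-GKRP at 5 nM, S6P at 2 uM, labelled anti-tag antibodies, 60 min at RT, dual-wavelength HTRF readout.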
Test [8] is described as follows: qHTS Assay for Identifying Gametocytocidal Compounds (AID 743244).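 For max response: % is set by controls: 0 for no effect and ±100 for the full control effect; actives lower the fluorescent signal which means gametocytes are killed.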 Note: potency is the fitted concentration of half-maximal effect. To be noted: P. falciparum 3D7 stage III-V gametocytes, alamarBlue, 72 h; max response: stronger effect = lower value. In a few lines:
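Stage III-V P. falciparum 3D7 gametocytes, 20,000 per well, were exposed to compounds for 72 h at 37C, 5% CO2. AlamarBlue was then added for 24 h and viability was read as fluorescence at Ex 525/Em 598 nm.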

Test [9] can be described thus: qHTS profiling of the MIPE4 collection as inhibitors of Plasmodium falciparum (DD2) proliferation (AID 743345; call rule not given here). As to conditions: P. falciparum Dd2 in erythrocytes, SYBR Green DNA, 72 h; at 28.5 µM (top of the series) unless noted. The method, boiled down: (§1)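 Erythrocytes infected with P. falciparum (0.3% parasitemia, 2.5% hematocrit) incubated with compounds 72 h at 37 C, 5% CO2. Lysis with saponin/Triton buffer containing SYBR Green I, overnight at room temperature in the dark; DNA fluorescence (485/535 nm) normalised to 0.29 uM artemisinin and DMSO.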

Test [10] can be described thus: qHTS profiling of the MIPE4 collection as inhibitors of Plasmodium falciparum (3D7) proliferation (AID 743344; call rule not given here;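 note: scaled between DMSO vehicle wells and 0.29 µM artemisinin as full inhibition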). As to conditions: P. falciparum 3D7 in erythrocytes, SYBR Green DNA fluorescence, 72 h; at 28.5 µM (top of the series) unless noted. The method, boiled down:
as §1

Test [11] is described as follows: qHTS assay for small molecule agonists of the antioxidant response element (ARE) signaling pathway measured by Nrf2-dependant transcriptional activity (AID 720636; active = well fitted curve in the direction sought with a large enough effect in the repeat runs; an effect the other way counts as inactive or inconclusive;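 note: HepG2 cells with an ARE-driven luciferase reporter; % of control where 0% means no effect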). The method, boiled down:
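Nrf2-dependent transcription is measured in ARE-luc HepG2 cells: compound is applied for 16 hr at 37 C after a 6 hr attachment period, and luciferase activity is quantified by luminescence using ONE-Glo.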

Test [12] is described as follows: qHTS assay for small molecule antagonists of the retinoid-related orphan receptor gamma (ROR-gamma) signaling pathway - cell viability counter screen (AID 720652; active = well fitted curve in the direction sought with a large enough effect in the repeat runs; an effect the other way counts as inactive or inconclusive;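 note: compound exposure lasted 16 hr before ATP read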; note: potency is the fitted concentration of half-maximal effect). The method, boiled down:
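Luminescence from CellTiter-Glo after 30 min at room temperature reported cellular ATP as the cytotoxicity measure. Cells were the CHO reporter line with doxycycline-induced ROR-gamma expression, exposed to compound for 16 hr at 37 C.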

Test [13] can be described thus: qHTS assay for small molecule agonists of the antioxidant response element (ARE) signaling pathway measured by Nrf2-dependant transcriptional activity - cell viability counter screen (AID 720653; active = well fitted curve in the direction sought with a large enough effect in the repeat runs; an effect the other way counts as inactive or inconclusive; note: potency is the fitted concentration of half-maximal effect; for max response: % is set by controls: 0 for no effect and ±100 for the full control effect). To be noted: ARE-bla HepG2 viability, CellTiter-Glo ATP luminescence, 16 h; max response: stronger effect = lower value. In a few lines: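 ARE-bla HepG2 cells treated with compounds for 16 h at 37C; this counter screen measures viability as intracellular ATP by CellTiter-Glo luminescence after 30 min at room temperature.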

Test [14] is described as follows: qHTS assay for cell viability of HEK293 cells (AID 743288). For max response: % is set by controls: 0 for no effect and ±100 for the full control effect. Note: nearly all actives have a fitted effect of over 50% in size. Note: potency is the fitted concentration of half-maximal effect. To be noted: ATP luminescence (CellTiter-Glo), 18 h; max response: stronger effect = lower value. In a few lines: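 Luminescent ATP quantitation served as the viability read-out. Cells (parental HEK293, 2,000/well) received compounds after at least 5 h at 37 C and were exposed for 18 h before a 30 min room-temperature reagent step.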

The nature of test [15]: qHTS assay for cell viability of the p53RE-bla HCT-116 cell line (AID 743292). Note: nearly all actives have a fitted effect of over 55% in size. Note: potency is the fitted concentration of half-maximal effect. In a few lines:
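ATP-based luminescence, 16 h compound exposure at 37 C, p53RE-bla HCT-116 cells at 4,000/well.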

A short description of test [16]: qHTS for small molecule inhibitors of Yes1 kinase: Counter Assay (AID 686950).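 Note: no kinase present so only ADP-Glo detection of a fixed ADP amount is tested; luminescence from ADP-Glo reporting ADP in a fixed ATP and ADP mixture; 0% = DMSO wells with ATP plus ADP and -100% = ATP-only wells without ADP.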 In a few lines: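 Enzyme-free detection counter-screen: compounds preincubated 20 min in buffer, then 0.08 mM ATP plus 0.02 mM ADP added for 60 min at room temperature; ADP-Glo luminescence. Buffer 50 mM Tris pH 7.5, 10 mM MgCl2, 150 mM NaCl; normalized to ATP+ADP and ATP-only controls.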

Test [17] can be described thus: qHTS profiling for inhibitors of Plasmodium falciparum (3D7) proliferation (AID 743322; call rule not given here;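 note: infected erythrocytes exposed to compound for 72 h before lysis; 100% = DMSO vehicle wells and 0% = 0.29 µM artemisinin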). To be noted: P. falciparum 3D7 proliferation; at 28.7 µM (top of the series). The method, boiled down: as §1
A short description of test [18]: qHTS profiling for inhibitors of Plasmodium falciparum (DD2) proliferation (AID 743323; call rule not given here). As to conditions: lower = more inhibition; at 28.7 µM (top of the series). In a few lines: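 SYBR Green fluorescence (ex 485, em 535 nm) of lysed cultures gives parasite DNA content; wells normalized to artemisinin (0.29 uM) and DMSO controls. Infected red cells: 0.3% parasitemia, 2.5% hematocrit, 72 h, 37 C.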

Test [19] in a line: qHTS profiling for inhibitors of Plasmodium falciparum (HB3) proliferation (AID 743324).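 Note: 100% = DMSO vehicle wells and 0% = artemisinin-treated control wells.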 To be noted: Plasmodium falciparum HB3 blood-stage proliferation; at 28.7 µM (top of the series). In a few lines: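 P. falciparum HB3 grown in erythrocytes (0.3% parasitemia, 2.5% hematocrit final) with compound for 72 h at 37 C, 5% CO2. Parasite DNA detected by SYBR Green after saponin/triton lysis overnight; normalized to 0.29 uM artemisinin and DMSO.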

T1 sequence (P35557 whole entry, looked up): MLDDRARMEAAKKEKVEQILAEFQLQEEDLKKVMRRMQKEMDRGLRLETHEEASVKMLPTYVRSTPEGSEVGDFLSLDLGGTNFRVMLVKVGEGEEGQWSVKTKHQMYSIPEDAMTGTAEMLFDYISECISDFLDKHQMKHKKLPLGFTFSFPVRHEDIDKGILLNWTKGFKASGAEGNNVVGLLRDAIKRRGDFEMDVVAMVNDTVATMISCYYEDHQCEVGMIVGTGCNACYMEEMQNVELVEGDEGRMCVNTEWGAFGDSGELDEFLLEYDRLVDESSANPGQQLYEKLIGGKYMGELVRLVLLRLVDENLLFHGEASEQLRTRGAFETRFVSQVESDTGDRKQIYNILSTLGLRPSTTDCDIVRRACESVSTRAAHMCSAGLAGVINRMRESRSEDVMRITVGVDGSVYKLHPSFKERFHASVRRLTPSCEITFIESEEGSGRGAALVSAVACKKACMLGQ
T1 sequence (Q14397 whole entry, looked up): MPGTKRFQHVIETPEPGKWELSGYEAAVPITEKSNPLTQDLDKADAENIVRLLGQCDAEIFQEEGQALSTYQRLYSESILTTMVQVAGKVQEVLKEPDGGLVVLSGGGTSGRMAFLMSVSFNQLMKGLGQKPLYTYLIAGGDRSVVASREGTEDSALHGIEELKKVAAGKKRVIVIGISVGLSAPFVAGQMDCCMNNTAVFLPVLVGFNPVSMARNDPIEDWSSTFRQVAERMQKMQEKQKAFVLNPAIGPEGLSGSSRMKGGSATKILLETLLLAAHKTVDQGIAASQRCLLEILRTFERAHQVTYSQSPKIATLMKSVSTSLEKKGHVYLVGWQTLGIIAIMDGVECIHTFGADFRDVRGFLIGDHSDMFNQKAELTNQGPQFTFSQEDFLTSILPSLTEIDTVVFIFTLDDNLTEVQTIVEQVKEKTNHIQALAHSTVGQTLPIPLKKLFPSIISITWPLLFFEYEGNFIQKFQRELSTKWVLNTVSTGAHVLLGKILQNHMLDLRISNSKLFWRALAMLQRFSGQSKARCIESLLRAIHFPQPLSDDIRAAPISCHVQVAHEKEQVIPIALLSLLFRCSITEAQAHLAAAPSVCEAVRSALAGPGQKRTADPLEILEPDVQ
Arylsulfatase A (Homo sapiens), sequence (P15289 whole entry, looked up): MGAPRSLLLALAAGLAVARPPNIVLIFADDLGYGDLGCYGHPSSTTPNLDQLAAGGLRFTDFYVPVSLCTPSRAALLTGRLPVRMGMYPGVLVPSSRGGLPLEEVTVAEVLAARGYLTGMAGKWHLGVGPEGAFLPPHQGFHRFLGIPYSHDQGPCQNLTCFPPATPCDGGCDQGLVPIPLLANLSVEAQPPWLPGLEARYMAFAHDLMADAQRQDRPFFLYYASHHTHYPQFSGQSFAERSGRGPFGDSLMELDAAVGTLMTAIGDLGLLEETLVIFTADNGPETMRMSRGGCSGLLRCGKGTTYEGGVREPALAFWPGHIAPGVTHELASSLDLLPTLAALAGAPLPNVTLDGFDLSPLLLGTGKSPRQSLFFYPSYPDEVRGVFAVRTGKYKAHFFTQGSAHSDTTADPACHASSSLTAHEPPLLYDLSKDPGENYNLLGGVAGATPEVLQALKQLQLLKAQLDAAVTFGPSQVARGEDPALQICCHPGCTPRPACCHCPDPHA

`CCN1CCCC1CNC(=O)c1cc(S(N)(=O)=O)ccc1OC` (stereo not given): the outcome in [1], in [2], in test [3], in [4], in test [5] and in [6] was inactive. Further, in test [7], the result was inactive. Besides, in test [8], the max response is 13% (inactive). Besides, in test [9], the parasite growth remaining, % of DMSO control (lower = more inhibition) was determined as 90.1%.

`NC(=O)c1cccc(N)c1`: the result in test [1], in [2], in test [3], in test [4], in [5] and in [6] was inactive. In addition, in test [7], the outcome was inactive. Besides, the max response in [8] is 25.5% (inactive). The molecule further came in with a parasite growth, % of DMSO control in [10] of 96.3%. Also, the parasite growth remaining, % of DMSO control (lower = more inhibition) in [9] amounted to 95.5%.

`CC1=C(C(=O)O)N2C(=O)[C@@H](NC(=O)C(N)c3ccccc3)[C@H]2SC1` (stereo not given in full): the result in [1], in [2], in test [3], in test [4], in test [5] and in test [6] was inactive. In addition, the outcome in test [7] was inactive. In test [8], the max response was 7.37% (inactive). Further, in [10], the parasite growth, % of DMSO control is 101%. In addition, the parasite growth remaining, % of DMSO control (lower = more inhibition) in test [9] worked out at 95.4%.

Turning to `CN(C)c1ccc(C(=C2C=CC(=[N+](C)C)C=C2)c2ccc(N(C)C)cc2)cc1`, the molecule was classed as inactive in [11]. The Potency in test [12] was 10.6 µM (active); in test [13], 25.1 µM (active) and 12.6 µM (active); in [8], 7.08 µM (active); in [14], 14.1 µM (active) and 11.2 µM (active); in test [15], 25.1 µM (active) and 35.5 µM (active). For the same molecule, in test [10], the parasite growth, % of DMSO control came out at 2.71%. Moreover, in test [9], the parasite growth remaining, % of DMSO control (lower = more inhibition) came to 5.08%.

With `COc1cc2c(Nc3ccc(Br)cc3F)ncnc2cc1OCC1CCN(C)CC1`, the call in [16] was inactive. In addition, the Potency in [8] was 9.35 µM (active) and 5.62 µM (active). Besides, the remaining parasite growth % (stronger effect = lower value) in [17] was -1.51%. The activity, percent of control in test [18] amounted to 3.65%. Besides, the parasite growth, % of DMSO control in [10] turned out to be 5.79%. Further, in [9], the parasite growth remaining, % of DMSO control (lower = more inhibition) was 7.29%.

Regarding `NNC(=O)c1ccncc1`, the molecule was classed as inactive in test [11]. Further, the Potency result in [12] and in test [15] was “inactive” in each case. In addition, the max response in test [13] is -4.52% (inactive); in [8], -1.22% (inactive); in test [14] it was -4% (inactive). This molecule came in with a parasite growth, % of DMSO control in test [10] of 5.29%. Further, the parasite growth remaining, % of DMSO control (lower = more inhibition) in test [9] stood at 8.99%.

As to `CC1(C)[C@H](C(=O)O)N2C(=O)C[C@H]2S1(=O)=O`, in test [8], the max response was 0.138% (inactive).

Regarding `O=NN(CCCl)C(=O)NC1CCCCC1`, in test [8], the max response is -7.36% (inactive).

For `COC(c1ccccc1)(c1ccccc1)[C@H](Oc1nc(C)cc(C)n1)C(=O)O`, the max response in test [8] was 8.54% (inactive). For the same molecule, the parasite growth, % of DMSO control in [10] worked out at 102%. Moreover, the parasite growth remaining, % of DMSO control (lower = more inhibition) in test [9] worked out at 102%.

Turning to `CC1=CC(=O)c2ccccc2C1=O`, in [8], the Potency is 12.6 µM (active). Further, the remaining parasite growth % (stronger effect = lower value) in [17] was 0.179%. Also, the activity, percent of control in test [18] was found to be 0.841%. In test [19], this molecule gave a remaining proliferation (% of control), lower = more inhibition of 4.17%. In test [10], the parasite growth, % of DMSO control came out at 40.3%. In addition, the parasite growth remaining, % of DMSO control (lower = more inhibition) in test [9] is 48%.

On to `CC(=O)CC(c1ccccc1)c1c(O)c2ccccc2oc1=O` (stereo not given), for which, in [11], the molecule was classed as inactive. For the same molecule, the max response in [13] was 12% (inactive); in test [14] it was 0.884% (inactive). The Potency result in test [15] is “inactive”.

As for `COc1ccccc1OCC(O)COC(N)=O` (stereo not given), the max response in test [8] was -1.63% (inactive). The parasite growth, % of DMSO control in test [10] was determined as 94.6%. Also, the parasite growth remaining, % of DMSO control (lower = more inhibition) in test [9] was determined as 96.9%.

As for `CN(Cc1cc(Br)cc(Br)c1N)C1CCCCC1`, the max response in test [8] was -1.96% (inactive). The parasite growth, % of DMSO control in test [10] amounted to 44.4%. Besides, the parasite growth remaining, % of DMSO control (lower = more inhibition) in test [9] was found to be 113%.

`Nc1nc(N)nc(-c2cc(Cl)ccc2Cl)n1`: the max response in test [8] was 11.2% (inactive). In [10], this molecule came in with a parasite growth, % of DMSO control of 83.2%. The parasite growth remaining, % of DMSO control (lower = more inhibition) in [9] came to 88.9%.

In the case of `O=C(O)c1cn(C2CC2)c2cc(N3CCNCC3)c(F)cc2c1=O`, in test [8], the max response was 4.49% (inactive). In [17], the remaining parasite growth % (stronger effect = lower value) worked out at 95%. For the same molecule, in test [18], the activity, percent of control is 90.7%. The same molecule came in with a remaining proliferation (% of control), lower = more inhibition in [19] of 92.1%. Besides, the parasite growth remaining, % of DMSO control (lower = more inhibition) in [9] came out at 85.5%.

The values are drawn from PubChem BioAssay (NCATS).
